Bioassay records as filed in PubChem.
A selection: hits, their analogues and other compounds. The true share with any hit is near 3.7%.
Tb PYK inh – T. brucei pyruvate kinase inhibition. actives 0.12% (n = 410,000). TbPYK enzyme, Kinase-Glo Plus ATP luminescence, 45 min. Potency, µM (highest dose often 76.8 µM), for inactives: at the top dose activity, negative = inhibition, usual class: inhibitors. Q57TT1; note: nearly all actives have a fitted effect of over 50% in size
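In this concentration-response screen, enzyme-free wells defined baseline while DMSO plates tracked drift. Each reaction combined TbPYK, substrate, compound and 130 uM ADP for 45 min at room temperature. Kinase-Glo Plus luminescence gave the signal.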
Sm TGR block – S. mansoni TGR enzyme inhibition; Potency, µM (top dose mostly 114 µM), inactives show at the highest dose activity change, negative = inhibition, hits mostly inhibitors; actives 3% (n = 360,000); purified TGR, DTNB reduction, TNB absorbance 405 nm; note: nearly all actives have a fitted effect of over 60% in size
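Kinetic colorimetric format: TGR-catalysed, NADPH-driven DTNB reduction monitored via TNB absorbance. Enzyme dispensed at 20 nM; compound exposure 15 min at room temperature before reaction start.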
FMDV antiviral – blocks foot and mouth disease virus | FMDV antiviral cell-based qHTS | Potency, µM (top dose mostly 57.9 µM), for the others: at the highest dose activity change, negative = inhibition, hits mostly inhibitors | actives 1.2% (n = 410,000); calls by dose curve; tested in HEK293T cells; note: read-out not given here; nearly all actives have a fitted effect of over 45% in size
RE007 growth inh – less growth of the S. pombe RE007 Vpr strain. S. pombe RE007 Vpr strain, BacTiter-Glo ATP luminescence, 24 h. actives 0.21% (n = 360,000). Potency, µM (highest dose often 92.2 µM), inactives show at the highest dose activity change, negative = less growth, most hits filed as inhibitors; active = well fitted falling curve with a large enough effect; inconclusive = small, poorly fitted or top-dose-only effect; inactive = no such curve, though single readings can be large or run the other way; note: nearly all actives have a fitted effect of over 50% in size
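Fission yeast strain RE007, carrying one chromosomally integrated HIV-1 vpr copy, was seeded at OD 0.01 in PMG+AL medium with 23 nL pinned compound. After 24 h at 30 °C and 99% humidity, viability was read by BacTiter-Glo luminescence.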
The depositor's hits bear a star; ? = inconclusive; / = no result given; [ ] = dose if it differs, or a comment. Unless noted, calls come from the whole dose curve; as a rule, active = well fitted curve in the direction sought with a large enough effect; inconclusive = small, poorly fitted or top-dose-only effect, or another doubt; inactive = no such curve, though single readings can be large; an effect the other way counts as inactive or inconclusive. % is set by controls: 0 for no effect and ±100 for the full control effect; potency is the fitted concentration of half-maximal effect.

SMILES	Tb PYK inh	Sm TGR block	FMDV antiviral	RE007 growth inh
Cn1cnc([N+](=O)[O-])c1Oc1ccccc1	13%	35µM*	?	4%
CC(=O)c1sc(NC(=O)c2ccc(Cn3cc(Br)cn3)o2)nc1C	-2%	50µM*	7%	-9%
O=C(NCc1ccccc1F)c1cccc(NC(=O)N2CCSc3ncccc32)c1	-1%[15.4 µM]	-2%	-26%	/
CCOc1ccc(-c2nc(S(=O)(=O)c3ccccc3)c(NC)o2)cc1	9%	-19%	8%	-6%
CCCCCCCn1c(=O)c(C(=O)OC)c(N)c2ccccc21	-1%	5%	13µM*	-7%
COc1ccc(NC2=C(Cl)C(=O)N(c3ccccc3)C2=O)c(OC)c1	1%	5.6µM*	-22%	?
CCOc1ccc(CCNC(=O)c2ccc3c(c2)nc2n3CCOC2)cc1OCC	-2%	10%	0%	/
CC(NC(=O)Cc1cc(F)cc(F)c1)C(=O)NC(C(=O)OC(C)(C)C)c1ccccc1 (stereo not drawn)	/	/	-10%	/
O=C(NCCc1ccccc1)c1ccc2c(c1)OCCCO2	-28%	-17%	1.1µM*	-2%
COC(=O)c1ccc(CSc2nc(C)nc3sc(C)c(C)c23)o1	2%	100µM*	-16%	6%
CC1(C)CC(=O)C2=C(C1)N(Cc1ccco1)C(=O)C2(NC(=O)c1ccc(Cl)cc1Cl)C(F)(F)F (stereo not drawn)	-7%	1%	-8%	-5%
O=C1CCCc2cc(S(=O)(=O)N3CCCC(C(=O)NCc4ccccc4Cl)C3)ccc2N1 (stereo not drawn)	-14%	9%	?	/
CCCCc1nc(S(=O)(=O)c2ccc(Cl)cc2)c(N2CCOCC2)o1	0%	7.9µM*	15%	13%
CC1(C)Cc2c(C#N)c(N)sc(=S)c2CO1	-10%	?	/	2%
Cc1cccc(N2CCN(c3ncnc4c3nc3n4CCCCC3)CC2C)c1 (stereo not drawn)	-5%	6%	2.2µM*	/
COc1cccc(-c2cnc(NCc3ccccc3Cl)n2C)c1	26%	19%	33%	/
CC(C)(C)c1ccc(/C=C/C(=O)N2CCN(c3ncccn3)CC2)cc1	-6%	-2%	?	-2%
O=C(/C=C/c1ccco1)NC(=S)Nc1cccc(C(=O)O)c1	-22%	4.5µM*	-8%	2%
CCCOC(=O)c1ccc(Cn2nnc3sc4c(c3c2=O)CCC(C)C4)cc1 (stereo not drawn)	-8%	5%	-17%	/
O=C(Nc1ccccc1)N(Cc1cccs1)c1ccc(Cl)cc1	-1%	-1%	-12%	/
O=C(CNC(=O)c1ccccc1)OCc1cc(=O)n2ccsc2n1	1%	7%	4%	/
COc1ccc(-c2cc3nc(C)c(CCC(=O)N4CCN(c5ccccc5F)CC4)c(C)n3n2)c(OC)c1	0%	-1%	?	/
O=C(Nc1ccc2c(c1)CCCN2C(=O)c1cccs1)c1ccccc1Cl	3%	2%	-17%	/
O=c1[nH]c(CN2CCN(c3ccc([N+](=O)[O-])cc3)CC2)nc2ccsc12	4%	-1%	32µM*	10%
COc1ccc(C)cc1NC(=O)COc1cc(=O)n(C)c2ccccc12	-3%	9%	-18%	/
SMILES	Tb PYK inh	Sm TGR block	FMDV antiviral	RE007 growth inh
CCN1CCCC1CNC(=O)c1cnn(-c2nccc(-c3cc4ccccc4o3)n2)c1C1CC1 (stereo not drawn)	/	/	-11%	/
CN(C)CCCNc1ncnc2scc(-c3ccccc3)c12	-11%	15%	-12%	4%
O=C(c1ccc(-c2ccc([N+](=O)[O-])cc2)o1)N1CCCCC1	-9%	45µM*	42%	-16%
Cc1cc(C(=O)N2CCOc3ccc(CN4CCC(Oc5cccnc5)CC4)cc3C2)c(C)o1	/	/	-23%	/
COc1ccc(N2C(=O)C(Cl)=C(Nc3ccc(OC)cc3OC)C2=O)cc1	3%	28µM*	30%	12%
CCOc1ccc(-c2cc(CCCC(=O)NCCc3ccc(OC)c(OC)c3)no2)cc1	8%	-2%	-22%	/
CCOC(=O)C1=C(C)NC2=C(C(=O)CCC2)C1c1ccc(O)c(OCC)c1 (stereo not drawn)	-12%	-8%	-12%	9%
C=CCn1c(O)c(C(C)=NCCc2ccccc2)c(=O)[nH]c1=O	5%	-10%	-10%	27%
COCC1CCCN(Cc2ccc3c(c2)CN(C(=O)c2ccc(OC)nc2OC)CCO3)C1 (stereo not drawn)	/	/	2%	/
Cc1ccccc1N1C(=O)NC(=O)/C(=C/c2ccc(N3CCOCC3)o2)C1=O	-4%	22µM*	-6%	5%
COc1ccc(OC)c(CCNC(=O)c2cc3cccc4c3n2CC(C)S4)c1 (stereo not drawn)	7%[15.4 µM]	6%	-21%	/
O=C(NCc1ccc(F)cc1)C(=O)NCC1CCCN1S(=O)(=O)c1ccccc1 (stereo not drawn)	0%	-2%	-13%	7%
Cc1ccc(C(=O)O)cc1-c1ccc(C=C2C(=O)c3ccccc3C2=O)o1	3%	45µM*	-9%	-3%
O=C(O)CCc1ccc(-c2ccc(Cl)cc2)n1CC(=O)O	3%	45µM*	/	-2%
COc1ccc(N2CCN(S(=O)(=O)c3ccc4c(c3)NC(=O)CC(=O)N4)CC2)cc1	7%	11µM*	4%	-7%
C=CC(=O)N1C/C(=C/c2ccccc2)C(=O)/C(=C\c2ccccc2)C1	-10%	/	7.9µM*	?
O=C1CCCN1CCC1CCN(C2CC(=O)N(c3ccc(F)cc3)C2=O)CC1 (stereo not drawn)	4%	?	-3%	32µM*
COc1ccc(C(=O)CSc2ccc(-c3ccccc3)nn2)cc1	-3%	-7%	-26%	-15%
Cc1cccc(NC(=O)CCc2ccc(C)o2)c1	-31%	35µM*	21%	-3%
Cc1ccc(NC(=O)CN2C(=O)N/C(=C/c3ccc(C)o3)C2=O)cc1	?	35µM*	13%	14%
CC1Sc2ccc(S(=O)(=O)N3CCC(C(=O)Nc4ccc(Cl)cc4)CC3)cc2NC1=O (stereo not drawn)	-24%	-6%	14µM*	0%
O=C(NCc1ccc(Cl)cc1)c1ccc2c(Cl)c3c(nc2c1)CCCC3	2%	0%	-19%	/
COc1cc(/C=N/NC(=O)c2ccc(N)cc2)ccc1OC(=O)c1cccc(C)c1	-2%	-4%	0%	4%
O=C(NCC(=O)N(Cc1ccco1)C(C(=O)NC1CCCC1)c1cccnc1)c1cccs1 (stereo not drawn)	-1%	-29%	15%	6%
Cc1ccc(S(=O)(=O)/N=C(/Nc2ccc([N+](=O)[O-])cc2)c2ccccc2)cc1	6%	-10%	15%	-4%
CN(C)c1ccc(N=Nc2ccc(C(=O)O)cc2)cc1	-30%	40µM*	11µM*	7%
CC(C)[C@H]1CN=C2N(C[C@H](C)NC(=O)CCC3CCCCC3)[C@H](Cc3ccc(O)cc3)CN21	-16%	20µM*	-19%	?
CCCCn1cnc2cc(NC(=O)c3cc(OC)c(OC)c(OC)c3)ccc21	-4%	1%	-19%	/
CCOC(=O)[C@]12Cc3ccccc3[C@H]1N(CCC(=O)OC)C(=O)c1cc(OC)ccc12	6%	/	28µM*	77%
